Compound activity (PubChem BioAssay)
USP2a block: qHTS Assay for Inhibitors of Ubiquitin-specific Protease USP2a Using CHOP2 as the Reporter. USP2 core, Ub-CHOP2 coupled fluorogenic reporter, 485/531. actives 0.01% (n = 330,000). AID 463254, 2010. Potency, µM (series often up to 38.3 µM), hits mostly inhibitors. Ubiquitin carboxyl-terminal hydrolase 2 (Homo sapiens), O75604
Target sequence (O75604 whole entry, looked up): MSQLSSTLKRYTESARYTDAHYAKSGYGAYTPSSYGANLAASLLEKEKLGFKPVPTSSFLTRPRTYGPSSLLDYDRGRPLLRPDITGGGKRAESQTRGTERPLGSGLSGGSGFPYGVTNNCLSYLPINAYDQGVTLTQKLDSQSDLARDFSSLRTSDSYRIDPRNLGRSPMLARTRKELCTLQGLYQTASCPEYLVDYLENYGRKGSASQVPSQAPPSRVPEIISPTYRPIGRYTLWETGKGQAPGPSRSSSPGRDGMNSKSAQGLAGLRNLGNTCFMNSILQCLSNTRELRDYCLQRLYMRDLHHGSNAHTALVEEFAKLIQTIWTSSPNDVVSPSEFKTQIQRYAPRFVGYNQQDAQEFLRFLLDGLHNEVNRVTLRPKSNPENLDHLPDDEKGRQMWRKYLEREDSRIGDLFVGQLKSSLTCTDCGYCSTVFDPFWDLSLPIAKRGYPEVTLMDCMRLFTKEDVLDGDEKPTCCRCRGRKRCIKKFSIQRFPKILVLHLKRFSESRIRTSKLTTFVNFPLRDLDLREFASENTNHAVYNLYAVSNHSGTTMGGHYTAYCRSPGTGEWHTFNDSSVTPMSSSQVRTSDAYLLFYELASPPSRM
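Deubiquitinase activity read as fluorescence (485/531 nm) after Ub-CHOP2 cleavage activates the enterokinase reporter on its substrate; USP2 core 10nM, Ub-CHOP2 and substrate 25nM each, 30min compound preincubation then 60min RT; data normalized to NEM, curves fitted.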
Eya2 inh: qHTS Assay for Inhibitors of the Phosphatase Activity of Eya2; AID 488837, 2010; actives 0.006% (n = 330,000); Potency, µM (titrated, usually from 76.9 µM), most hits filed as inhibitors; Protein phosphatase EYA2 (Homo sapiens), O00167; recombinant Eya2, OMFP fluorescence dephosphorylation (OMFP is methylfluorescein phosphate)
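Eya2 (0.2 uM) preincubated 10 min at ambient with compound, then OMFP substrate added at 50 uM; 10 min reaction in 50 mM HEPES pH 7.5, 50 mM NaCl, 5 uM MgCl2, 0.05% BSA, 1 mM DTT. Fluorescence read at Ex 485/Em 525 nm.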
p53 reactivation: qHTS assay for re-activators of p53 using a Luc reporter | H1299 p53-A138V BP100-luciferase reporter, luminescence, 24 h | Potency, µM (titrated, usually from 92.2 µM), actives largely listed as activators | actives 0.063% (n = 320,000); further: nearly all actives have a fitted effect of over 45% in size
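p53-null H1299 cells stably carrying temperature-sensitive p53-A138V and a BP100-luciferase reporter were pinned with compounds (4-point, 1:5 series) and held 24 hrs at 37 deg C. Luminescence was read 10 min after detection reagent.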
Integrin act MD: qHTS for Activators of Integrin-Mediated Alleviation for Muscular Dystrophy; alpha7betagal myoblasts, beta-gal FDG fluorescence, 48 h; Potency, µM (top dose mostly 38.3 µM), actives largely listed as activators; actives 0.064% (n = 350,000); further: nearly all actives have a fitted effect of over 60% in size
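Alpha7betagal+/- myoblasts (passage 13) were plated 16-24 hr, then exposed to compounds (1:260 dilution of DMSO stock) for 48 hours at 37C. After MPER lysis, β-galactosidase reporter activity was read as FDG fluorescence (ex 480/em 540) after 30 minutes.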
ClpP mod: qHTS Assay for Activators of ClpP. ATP-dependent Clp protease proteolytic subunit (Bacillus subtilis (strain 168)), P80244. purified B. subtilis ClpP, FRET peptide cleavage, 20 min. Potency, µM (top dose mostly 57.5 µM). actives 1.9% (n = 340,000); active means well fitted falling curve with a large enough effect; inconclusive means small, poorly fitted or top-dose-only effect; inactive means no such curve, though single readings can be large or run the other way; further: the source files actives as falling curves though it sought activators and does not explain the sign; nearly all actives have a fitted effect of over 65% in size
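Purified B. subtilis ClpP, 10 microg/mL final in Tris/HCl pH8 with KCl, BSA, glycerol and Tween-20, cleaved an Abz/nitrotyrosine-quenched decapeptide. Fluorescence (ex 320, em 430) was read at 0 and 20 min at room temperature. Delta was normalized to 5.8 microM ADEP and DMSO/no-enzyme controls.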
Mm-Cpn inhibitor: Inhibitors of TCP-1 ring complex (TRiC) of Methanococcus maripaludis (MmCpn): qHTS; Chaperonin Mm-Cpn (Methanococcus maripaludis); purified Mm-Cpn ATPase, ADP Transcreener TR-FRET; Potency, µM (titrated, usually from 76.9 µM), actives largely listed as inhibitors; actives 0.031% (n = 330,000); further: nearly all actives have a fitted effect of over 80% in size
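Inhibition of chaperonin ATP hydrolysis is measured as reduced ADP production, detected by competitive TR-FRET in which signal falls with ADP. Final enzyme 25 nM and ATP 10 uM, reacted 30 min at 37°C.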
ClpP inh valid: qHTS Assay for Activators of ClpP: Hit Validation of Inhibitors; shares compounds with ClpP mod; Potency, µM (series often up to 57.5 µM), usual class: inhibitors; actives 40% (n = 470); purified B. subtilis ClpP, FRET-FV substrate cleavage, 20 min; further: nearly all actives have a fitted effect of over 70% in size
Hits are given with their value; . = inactive; ? = inconclusive; / = not tested or not shown. This excerpt belongs to a sample that is enriched for hits. Unless noted, the call rests on the fitted dose curve; in most records, active means well fitted curve in the direction sought with a large enough effect; inconclusive means small, poorly fitted or top-dose-only effect, or another doubt; inactive means no such curve, though single readings can be large; an effect the other way counts as inactive or inconclusive.

SMILES	USP2a block	Eya2 inh	p53 reactivation	Integrin act MD	ClpP mod	Mm-Cpn inhibitor	ClpP inh valid
COc1ccc(-c2ccc(-c3nnc(Cc4ccc(OC)c(OC)c4)o3)cc2)cc1	.	.	.	.	2µM	.	?
CC(=O)c1cc2c(cc1N(C(=O)c1ccco1)C(C(=O)NC1CCCC1)c1ccccc1F)OCO2 (centres undefined)	.	.	.	?	.	.	/
Nc1ccccc1/C=C/c1ccnc2ccccc12	/	/	/	/	.	/	/
CC1CCCC2(C1)NC(=S)N(c1ccccc1)N2 (centres undefined)	.	.	.	.	.	.	/
CC(NC(=O)C1CC=CCC1C(=O)O)C1CC2CCC1C2 (centres undefined)	.	.	.	.	.	.	/
CN(c1ccccc1C(=O)NC1CC2CCC1C2)S(=O)(=O)c1ccccc1 (centres undefined)	.	.	.	.	7.9µM	.	.
O=C(c1ccccn1)N(Cc1ccco1)C1(C(=O)NC2CCCC2)CCCCC1	.	.	.	.	2.5µM	.	.
O=C(Cc1cccs1)Nc1ccc(-c2nnc(-c3ccccc3)o2)cc1	/	/	/	.	8.9µM	/	12µM
COc1cccc(NC(=O)Cn2c(-c3cncs3)nc3ccccc32)c1	.	.	.	.	8.9µM	.	.
COc1cc(-c2nnc(SCC(=O)N3CCCC3)o2)cc(OC)c1OC	.	.	.	.	.	.	/
O=C(NC1CCCCC1)c1ccc2c(c1)sc1nc(-c3ccc(F)cc3)cn12	/	/	/	/	10µM	/	.
COc1cccc(OC)c1-c1nn2c(-c3n[nH]c4c3CCC4)nnc2s1	/	/	/	/	.	/	/
COc1ccc(-c2oc3ncn4nc(COc5ccc(Cl)cc5)nc4c3c2-c2ccc(OC)cc2)cc1	/	/	/	/	.	/	?
C=C1C=C(C(F)F)n2ncc(C(=O)N3CCN(c4ccccn4)CC3)c2N1	/	/	/	/	.	/	/
CN1CCN(c2ncc3c(n2)CCN(Cc2ccccc2Cl)C3)CC1	/	/	/	/	.	/	/
CC1(C)S[C@@H]2[C@H](NC(=O)COc3ccccc3)C(=O)N2[C@@H]1C(=O)OCc1cccc2cccnc12	/	/	/	/	.	/	/
CCCC(=O)Nc1ccc2oc(-c3ccc(OC)c(Br)c3)nc2c1	.	.	.	.	8.9µM	.	24µM
Cc1c(C(=O)N2CCOCC2)sc2ncn(CC(=O)N3CCC(C)CC3)c(=O)c12	.	.	.	.	3.2µM	.	.
COc1ccc(-c2nc3ccccc3s2)cc1NC(=O)c1cccc(F)c1	/	/	/	/	.	/	?
O=C(Nc1ccncc1)C1C(=O)c2ccccc2N(Cc2ccccc2)C1=O (centres undefined)	/	/	/	/	.	/	/
NC1CCc2ccc([N+](=O)[O-])cc21 (centres undefined)	/	/	/	/	.	/	/
COc1cccc(-c2cn3c(n2)sc2cc(C(=O)NC4CCCCCC4)ccc23)c1	/	/	/	/	4µM	/	24µM
c1ccc(CSc2nc3ncccc3[nH]2)cc1	/	/	/	/	.	/	/
COC(=O)C1=C(C)NC2=C(C(=O)CCC2)C1c1cn(Cc2ccc(Br)cc2)nc1-c1ccccc1 (centres undefined)	.	.	.	.	?	.	/
O=C(Nc1nc2nc(-c3ccccc3)cc(-c3ccccc3)n2n1)c1ccco1	.	.	.	?	7.9µM	.	12µM
SMILES	USP2a block	Eya2 inh	p53 reactivation	Integrin act MD	ClpP mod	Mm-Cpn inhibitor	ClpP inh valid
O=C(CSc1nnc(-c2cc(-c3cccs3)nc3ccccc23)o1)NC1CCCCC1	.	.	.	.	?	.	/
COc1cccc(-c2cn3c(n2)sc2cc(C(=O)NC4CCCCC4)ccc23)c1	/	/	/	/	?	/	24µM
CCc1ccc(NC(=O)CN2C(=O)CC(c3ccccc3)Sc3ccccc32)cc1 (centres undefined)	/	/	/	/	.	/	/
COc1ccc(C#Cc2c(-c3ccsc3)oc3ccc(-c4cc(OC)c(OC)c(OC)c4)cc23)cc1	/	/	/	.	.	/	?
O=C(C[n+]1cccc(Br)c1)c1ccc(O)c(O)c1	/	/	/	/	.	/	/
COc1ccccc1C(=O)Nc1ccc(-c2nc3ccccc3s2)c(C)c1	/	/	/	/	2µM	/	.
C=CCNc1nc(NCCOC)c2sc(-c3ccccc3)cc2n1	/	/	/	/	.	/	/
C(=C\c1nccc2ccccc12)/c1ccc(N2CCOCC2)cc1	/	/	/	/	.	/	/
CC(=O)N1N=C(c2ccncc2)OC12CCCC2	.	.	.	.	10µM	.	24µM
CCc1ccc(NC(=O)c2sc3nc(C)cc(C)c3c2NC(=O)c2ccccc2OC)cc1	/	/	/	/	.	/	24µM
CC1Cc2ccccc2N1c1nc(C2CC2)nc2c1nnn2Cc1ccccc1 (centres undefined)	.	.	.	.	7.1µM	.	27µM
CC(=O)N1CCc2c(sc(NC(=O)C3CCCN3S(=O)(=O)c3cccs3)c2C(N)=O)C1 (centres undefined)	.	.	.	.	4µM	.	.
COc1cc(NC(=O)COc2cc(C)cc3oc(=O)c(C)c(C)c23)cc(OC)c1OC	.	.	.	.	.	.	/
CC(C)CCNc1ncnc2c1nnn2Cc1ccccc1Cl	.	.	.	.	10µM	.	.
c1cncc(-c2nnc(-c3ccco3)o2)c1	.	.	.	.	3.5µM	.	24µM
CC1CN(C(=O)Nc2ccc3c(c2)OCCO3)CC(C)O1 (centres undefined)	.	.	.	?	3.5µM	.	.
O=C(Nc1ccccc1OC(F)F)c1oc2ccccc2c1COc1ccccc1	.	.	.	.	.	.	19µM
COc1cccc(-c2c(NC(C)=O)n(C)c3ccccc3c2=O)c1	.	.	.	.	.	.	/
CN(C)c1cccc(C(=O)Nc2ccc(-c3nc4ccccc4s3)cc2)c1	/	/	/	/	3.5µM	/	.
Cc1ccc(CSc2nc(-c3cccs3)ccc2C#N)cc1	/	/	/	/	.	/	/
Cc1ccc(C)c(C2NC(=O)c3ccccc3N2)c1 (centres undefined)	.	.	.	.	.	.	/
